Assay outcomes (PubChem BioAssay)
The list is not random: actives were taken first. Their share in the collection is about 4.7%.
D1 potentiator: Potentiators of Human D1 Dopamine Receptor: qHTS; D(1A) dopamine receptor (Homo sapiens), P21728; HEK293 TREx D1 cells, calcium flux, dopamine EC20 potentiation; potentiation, % at 10 µM; hit rate 0.036% among 360,000; AID 504651, 2011; in the data active = potentiation above about 30%
Target sequence (P21728 whole entry, looked up): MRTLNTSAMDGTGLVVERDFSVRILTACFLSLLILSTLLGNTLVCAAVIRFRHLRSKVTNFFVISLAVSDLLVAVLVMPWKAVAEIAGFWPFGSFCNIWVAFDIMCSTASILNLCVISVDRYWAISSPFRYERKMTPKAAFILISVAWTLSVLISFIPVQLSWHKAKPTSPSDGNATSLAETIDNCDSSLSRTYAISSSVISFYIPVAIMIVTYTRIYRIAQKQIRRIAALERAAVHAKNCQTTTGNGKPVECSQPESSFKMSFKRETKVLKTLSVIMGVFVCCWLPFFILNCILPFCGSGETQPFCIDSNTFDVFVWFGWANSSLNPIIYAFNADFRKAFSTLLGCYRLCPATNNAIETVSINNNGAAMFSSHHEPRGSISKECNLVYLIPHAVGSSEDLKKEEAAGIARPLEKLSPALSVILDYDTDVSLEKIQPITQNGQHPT
TRHR ag: qHTS for Small Molecule Agonists and Allosteric Enhancers of Human TRH Receptor: Primary Screen for Agonists | Thyrotropin-releasing hormone receptor (Homo sapiens), P34981 | TRHR cells, calcium flux fluo-8, FDSS agonist mode | activation, % at 2 µM | hit rate 0.18% among 360,000 | AID 493084, 2011
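Fluo-8-loaded TRHR cells; 10 s baseline, compound added, kinetic Ca2+ fluorescence read 1/s, agonist mode.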
D1 ag: Allosteric Agonists of the Human D1 Dopamine Receptor: qHTS; hit rate 1% among 360,000; HEK293 T-REx D1 cells, calcium flux, agonist mode; activation, % at 2 µM
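Inducible HEK293 T-REx D1 cells, force-coupled to calcium signalling, were plated at 4000 cells/well with tetracycline and held overnight at 30 C. After no-wash calcium dye loading, compound-evoked calcium rise over 180 s flagged agonists.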
TRHR PAM: qHTS for Small Molecule Agonists and Allosteric Enhancers of Human TRH Receptor: Primary Screen for Enhancers. Thyrotropin-releasing hormone receptor (Homo sapiens), P34981. TRHR cells, fluo-8 calcium fluorescence, EC20 TRH enhancement. enhancement, % at 2 µM. hit rate 0.66% among 360,000. AID 493056, 2011; in the data active = enhancement above about 30%
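Enhancer read-out: after compound pinning and an initial kinetic agonist-mode read, an EC20 of TRH (10 nM final) was injected and fluo-8 calcium signal (Ex 480/Em 530) followed at 1 s/cycle for 100 cycles in TRHR-expressing cells.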
D1 antag: Antagonist of Human D 1 Dopamine Receptor: qHTS; D(1A) dopamine receptor (Homo sapiens), P21728; HEK293 TREx D1 cells, calcium flux, dopamine EC80; hits give low values; activity change, negative = inhibition, % at 10 µM; hit rate 3.2% among 360,000; AID 504652, 2011; in the data active = activity change below about -30%
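Tetracycline-induced HEK293 T-REx cells with force-coupled D1 receptor were loaded with a no-wash calcium dye. Compound was added after a 10 s baseline and read kinetically for 180 s; EC80 dopamine was then added and calcium flux followed another 180 s.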
A number is an active result; - = inactive; . = no result given. Rule as the data show it, unless noted: active = activation above about 30%; inactive = the rest.

SMILES	D1 potentiator	TRHR ag	D1 ag	TRHR PAM	D1 antag
Cc1ccc(CCNC(=O)C2CC(c3cc(C(F)(F)F)cc(C(F)(F)F)c3)=NO2)cc1 (stereo not given)	-	-	-	-	-
O=c1c2cc(N3CCOCC3)ccc2[nH]c(=S)n1CCCN1CCN(c2ccccc2F)CC1	-	-	-	-	-71.0
CC(=O)N1CCCc2cc(S(=O)(=O)N(C)CC(=O)Nc3ccc(C)cc3C)ccc21	-	-	-	-	-
Cc1cccc(NC(=O)CSC2=Nc3ccccc3C3=NC(CC(=O)NCc4cccs4)C(=O)N23)c1 (stereo not given)	-	-	-	-	-
CN(Cc1ccccc1)C(=S)NC(=O)c1ccccc1	-	-	-	30.8	-
CCOC(=O)c1cc(NC(=O)c2ccc(C)cc2)c(=O)n2c1oc1ccc(Cl)cc12	-	-	-	-	-
COc1ccccc1C(=O)Nc1ccccc1OCc1cc(=O)n2c(C)csc2n1	-	-	-	-	-
O=C(Nc1cccc(F)c1)c1cc(S(=O)(=O)N2CCOCC2)cs1	-	-	-	-	-84
CCCCNC(=O)C1CC(c2cccc(F)c2)=NO1 (stereo not given)	-	-	-	-	-45
CC(C)CC(=O)N1CCN(C(=O)c2ccc(-c3ccccc3)cc2)CC1	-	-	-	31	-
CN1CCN(c2nc(-c3cccnc3)nc3scc(-c4ccccc4)c23)CC1	-	-	-	-	-
COc1ccc(NC(=O)CN2C(=O)COc3ccc(S(=O)(=O)Nc4ccccc4)cc32)cc1	-	-	-	-	-
O=[N+]([O-])c1ccc(O)c(C2=NNC(c3ccccc3F)C2)c1 (stereo not given)	-	-	-	-	-33
CCOC(=O)c1ccc(COc2ccc(C(C)C)cc2)o1	-	-	-	-	-
COc1cc(OC)c2c(C)c(CC(=O)N3CCCCC3)c(=O)oc2c1	-	-	-	35.4	-
Cc1ccc(NCc2nnc(SCC(=O)N(Cc3ccccc3)C(C)(C)C)o2)c(C)c1	-	-	-	-	-45
Cc1cccc(OCC(=O)Nc2c(C(=O)N3CCN(c4ccccc4)CC3)oc3ccccc23)c1	-	-	-	-	-
CC(=O)c1c(C)n(-c2ccc(Cl)cc2)c2ccc(O)cc12	-	-	-	38.9	-
COc1ccc(NC(=O)CCC(=O)c2cccs2)cc1Cl	-	-	-	-	-
CCOC(=O)c1[nH]c(C)c(CCC(=O)Nc2ccc(C(C)=O)cc2)c1C	-	-	-	-	-
Cc1cccc(N2C(=O)C(CC(=O)Nc3ccc(Cl)cc3)N(Cc3ccco3)C2=O)c1 (stereo not given)	-	-	-	-	-
CCCCNC(=O)c1cc2c(=O)n3cccc(C)c3nc2s1	-	-	-	-	-
COc1ccc(CC(=O)Nc2ccc(NC(=O)c3ccccc3F)cc2)cc1	-	-	54	-	-
O=C(CCCCCn1c(=O)[nH]c2ccccc2c1=O)N1CCN(c2ccc(Cl)cc2)CC1	-	-	-	-	-
CC(=O)c1ccc(NC(=O)/C=C/c2ccc(C)o2)cc1	-	-	-	-	-
SMILES	D1 potentiator	TRHR ag	D1 ag	TRHR PAM	D1 antag
CC1CCN(CCCCOc2ccc(C(C)(C)C)cc2)CC1	-	-	40.6	-	-
CCC1CN(C(=O)N2CCC(C(=O)NCc3ccccc3C)CC2)c2ccccc2O1 (stereo not given)	-	-	-	-	-
CCS(=O)(=O)c1ncc(Cl)c(C(=O)N(Cc2ccccc2)c2ccc(OC)cc2)n1	-	-	-	-	-
CSc1ccc(C(=O)C2CCCN(Cc3cccn3-c3cccnc3)C2)cc1 (stereo not given)	-	-	-	-	-
Fc1ccc(C(CCNCc2ccccn2)c2ccc(Cl)cc2)cc1 (stereo not given)	-	-	67	-	-
COc1ccccc1NC(=O)CN(c1ccc(C)cc1)S(=O)(=O)c1c(C)n[nH]c1C	-	-	-	-	-54
COc1ccc(CCNC(=O)c2c(C)oc3ncn(CC(C)C)c(=O)c23)c(OC)c1	-	-	-	-	-30.4
Cc1[nH]c2ccccc2c1/C=N/NC(=O)c1cccs1	-	-	-	-	-
CCc1ccc(NC(=O)CSc2nc(-c3ccccc3Cl)nc3c2Cc2c(CO)cnc(C)c2O3)cc1	-	-	-	-	-
CCOc1ccc(CNC(=O)C2=Cc3cc(Br)ccc3OC2)cc1OC	-	-	-	-	-38
CC(NC(=O)Nc1ccc([N+](=O)[O-])cc1)C(c1ccccc1)N1CCOCC1 (stereo not given)	-	-	172.9	-	-
COc1ccccc1N1CCN(c2cc(C)nc3nncn23)CC1	-	-	-	-	-
Cc1c(Cl)cccc1NC(=O)c1ccc2c(c1)CCN2S(=O)(=O)c1ccccc1	-	-	-	-	-
CCCCc1ccc(-n2nc3ccc(NC(=O)c4cc5ccccc5o4)cc3n2)cc1	-	-	-	-	-
COC(=O)Cn1nc(C)c2c(C)n(-c3ccccc3)nc2c1=O	-	-	-	-	-
Cc1ccc(NC(=O)CSc2nc(=O)n(CCN3CCOCC3)c3c2CCC3)cc1Cl	-	-	-	-	.
Cc1nc2cccnc2n1C1CCN(S(=O)(=O)c2ccc(C(C)C)cc2)CC1	-	-	39	-	-
CCn1cc(/C=C(\NC(=O)c2ccc(C)cc2)C(=O)NCCCn2ccnc2)c2ccccc21	-	-	-	-	-
Cc1cc(Cl)ccc1OCC(=O)Nc1ccccc1N1CCOCC1	-	-	-	-	-
CSc1ccc(CCNC(=O)c2c(C)oc3ncn(C)c(=O)c23)cc1	-	-	-	-	-
COCCCN1CCN(C2Cc3ccccc3Sc3ccc(Cl)cc32)CC1 (stereo not given)	-	-	-	-	-86
O=C(NCCN1CCN(Cc2ccccc2)CC1)Nc1cc(Cl)cc(Cl)c1	-	-	30.3	-	-
Cc1cc2c(s1)c1cnn(Cc3ccc(F)cc3F)c(=O)c1n2C	-	-	-	-	-
CCOc1ccccc1/C=C/C(=O)c1ccc(Cl)cc1	-	-	-	-	-31.6
Cc1ccc(-c2[nH]c3cc(C(=O)NCCCn4ccnc4)ccc3c(=O)c2O)cc1	-	-	-	-	-57
